Test results as given in PubChem BioAssay (NCATS).
Inconclusive results are not listed. Entries that show only a call come without a potency. Values without a mark were called inactive. Calls of active or inactive are those of the source. The call rests on the fitted dose curve; in most records, active means well fitted cell-killing curve with a large enough effect; inconclusive means small, poorly fitted or top-dose-only effect, or effect the other way; inactive means flat fitted curve, though single readings scatter. Where a SMILES comes first, the peptide text is derived from it.

System: Tov-21-G
Test: Primary qHTS to identify gynecologic anti-cancer compounds using libraries of approved drugs and bioactive compounds (AID 1345084); further: nearly all actives have a fitted effect of over 55% in size
Conditions: Gynecologic cancer cell panel viability, ATPlite luminescence, 48 h; series mostly up to 57.5 µM
Outline: (§1)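 Measured: luminescence after ATPlite addition (15 min, RT). Exposure: 48 h, 37 C, 5% CO2.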

Row | SMILES | Potency | activity change, negative = cytotoxicity
1 | O=S(=O)(NC1CCNCC1)c1cc(S(=O)(=O)c2ccccc2)ccc1C(F)(F)F | inactive | 
2 | CC1CCC2(C(=O)OC3OC(CO)C(O)C(O)C3O)CCC3(C)C(=CCC4C5(C)CC(O)C(O)C(C)(C(=O)O)C5CCC43C)C2C1(C)O (configuration not stated) | inactive | 
3 | Cc1nnc(C(C)C)n1C1CC2CCC(C1)N2CC[C@H](NC(=O)C1CCC(F)(F)CC1)c1ccccc1 (some centres not stated) | inactive | 
4 | Cc1nn(C)c2c1C(c1ccc(C(F)(F)F)cc1)C(C#N)=C(N)O2 (configuration not stated) | inactive | 
5 | CC(=O)[C@@H]1CC[C@]2(C(=O)O)CC[C@]3(C)C(CCC4[C@@]5(C)CC[C@H](O)C(C)(C)C5CC[C@]43C)C12 (some centres not stated) | inactive | 
6 | COc1cc(/C=C/C(=O)OC(C)(C)C(OC2OC(CO)C(O)C(O)C2O)C(=O)OCc2ccc(OC3OC(CO)C(O)C(O)C3O)cc2)ccc1O (configuration not stated) | inactive | 
7 | Cc1cn2c(N)c(Cl)cc(C(=O)NCC3CCN(CC(C)C)CC3)c2n1 | inactive | 
8 | CC(C)=CCC[C@](C)(O[C@@H]1O[C@H](CO[C@@H]2OC[C@@H](O)[C@H](O)[C@H]2O)[C@@H](O)[C@H](O)[C@H]1O)[C@H]1CC[C@]2(C)[C@@H]1[C@H](O)C[C@@H]1[C@@]3(C)CC[C@H](O[C@@H]4O[C@H](CO)[C@@H](O)[C@H](O)[C@H]4O[C@@H]4O[C@H](CO)[C@@H](O)[C@H](O)[C@H]4O)C(C)(C)[C@@H]3CC[C@]12C | inactive | 
9 | COc1ccc2c(c1)OC[C@]1(O)c3cc4c(cc3O[C@H]21)OCO4 | inactive | 
10 | COC1=CC(=O)O[C@@H](/C=C/c2ccccc2)[C@@H]1O | inactive | 
11 | CCOC(=O)N1CCC(NCCNC(=O)c2ccccc2C)CC1 | inactive | 
12 | C=C[C@@]1(C)CC(=O)C2[C@](C)(O1)[C@@H](OC(C)=O)[C@@H](O)[C@H]1C(C)(C)CCC[C@]21C (some centres not stated) |  | 0.473% [at 11.6 µM]
13 | O=C1N(CC2CCCCN2)CCN1c1ccccc1 (configuration not stated) | inactive | 
14 | COc1cc(C(C)=O)ccc1O[C@@H]1O[C@H](CO[C@@H]2O[C@@H](C)[C@H](O)[C@@H](O)[C@H]2O)[C@@H](O)[C@H](O)[C@H]1O | inactive | 
15 | COC(=O)[C@@]1(O)C=CC[C@@H]2[C@@]3(C)C[C@@H](c4ccoc4)OC(=O)[C@H]3CC[C@]21C | inactive | 
16 | COc1ccc(C(=O)O[C@H]2CC(C)=CC[C@@]3(C)[C@@H](OC(C)=O)C[C@@](O)(C(C)C)[C@H]23)cc1 | inactive | 
17 | CC1(C)CC(=O)N(CCCCN2CCN(c3ncccn3)CC2)C(=O)C1 | inactive | 
18 | C=C1CC[C@H]2[C@@](C)(CCC(O)[C@@]2(C)CO)[C@@H]1C/C=C(/C(=O)O)C(O)CO (some centres not stated) | inactive | 
19 | COc1cc(/C=C/C(=O)OC2CC(C)=C(C(=O)O)/C2=C/CO[C@@H]2O[C@H](CO)[C@@H](O)[C@H](O)[C@H]2O)ccc1O (some centres not stated) | inactive | 
20 | CC(=O)OCC1=C[C@H](O)[C@@H]2C(C(=O)O)=CO[C@@H](O[C@@H]3O[C@H](CO)[C@@H](O)[C@H](O)[C@H]3O)[C@H]12 | inactive | 
21 | C=CC(C)(C)O[C@@H]1O[C@H](CO[C@@H]2OC[C@](O)(CO)[C@H]2O)[C@@H](O)[C@H](O)[C@H]1O | inactive | 
22 | COC(=O)[C@@H]1C2CC3c4[nH]c5ccccc5c4CCN3CC2CC[C@@H]1O (some centres not stated) | inactive | 
23 | FC(F)(F)c1cc(C(F)(F)F)c2ccc3nc(-c4nnco4)cn3c2n1 | inactive | 
24 | COC(=O)C1=COC(OC2OC(CO)C(O)C(O)C2O)C2C1CC(OC(=O)C(O)CC(=O)O)C2C (configuration not stated) | inactive | 

System: Tov112D
Test: as above
Conditions: Gynecologic cancer cell panel viability, ATPlite luminescence, 48 h; series mostly up to 57.5 µM
Outline: as §1

Row | SMILES | Potency | activity change, negative = cytotoxicity
25 | Nc1nc(CC(=O)Nc2ccc(CCNCC(O)c3ccccc3)cc2)cs1 (configuration not stated) | inactive | 
26 | COc1ccc([C@@H]2N[C@H](C(=O)O)Cc3c2[nH]c2ccccc32)cc1CN1CCN(c2ccccc2F)CC1 | inactive | 
27 | CC1NC(=O)CNC(=O)C(C(C)C)NC(=O)C2CCCN2C(=O)C(C(C)C)NC(=O)C(Cc2c[nH]c3ccccc23)NC1=O (configuration not stated) (cyclo(GAWVPV); configuration not given here) | inactive | 
28 | CC(C)(C)c1cc(CN2CCN(CC(O)c3ccc(Cl)cc3)CC2)cc(C(C)(C)C)c1O (configuration not stated) | inactive | 
29 | CC[C@@H](c1ccc(F)c(F)c1)n1c(C(=O)OC)c(-c2ccno2)[nH]c1=S | inactive | 
30 | O=C(O)C[C@H]1CCC(=O)[C@@H]1C/C=C\CCOC1OC(CO)C(O)C(O)C1O (some centres not stated) | inactive | 
31 | N#Cc1ccc2[nH]c(O)c(-c3ccc(CN4CCOCC4)cn3)c2c1 | inactive | 
32 | C=Cc1cc(O)cc2nc(-c3ccc(O)c(F)c3)oc12 | inactive | 
33 | COc1ccc(C(OC2OC(CO)C(O)C(O)C2O)C(C)O)cc1 (configuration not stated) | inactive | 
34 | CC1CCC2(C(=O)OC3OC(COC4OC(CO)C(O)C(O)C4O)C(O)C(O)C3O)CCC3(C)C(=CCC4C5(C)CCC(O)C(C)(C(=O)O)C5CCC43C)C2C1(C)O (configuration not stated) |  | -8.14% [at 11.6 µM]
35 | Cc1cc(N2CCCCC2)nc2ccccc12 | inactive | 
36 | C=CC1(C)CC2=CCC3C(C)(C(=O)O)CCCC3(C)C2CC1OC(C)=O (configuration not stated) | inactive | 
37 | Cc1cc(Nc2ncc(Cl)c(Nc3ccccc3S(=O)(=O)C(C)C)n2)c(OC(C)C)cc1C1CCNCC1 | inactive | 
38 | CCn1c2ccccc2c2cc(CNC)ccc21 | inactive | 
39 | O=S(=O)(NC1CCNCC1)c1cc(S(=O)(=O)c2ccccc2)ccc1C(F)(F)F | inactive | 
40 | CC1CCC2(C(=O)OC3OC(CO)C(O)C(O)C3O)CCC3(C)C(=CCC4C5(C)CC(O)C(O)C(C)(C(=O)O)C5CCC43C)C2C1(C)O (configuration not stated) | inactive | 
41 | Cc1nnc(C(C)C)n1C1CC2CCC(C1)N2CC[C@H](NC(=O)C1CCC(F)(F)CC1)c1ccccc1 (some centres not stated) | inactive | 
42 | Cc1nn(C)c2c1C(c1ccc(C(F)(F)F)cc1)C(C#N)=C(N)O2 (configuration not stated) | inactive | 
43 | CC(=O)[C@@H]1CC[C@]2(C(=O)O)CC[C@]3(C)C(CCC4[C@@]5(C)CC[C@H](O)C(C)(C)C5CC[C@]43C)C12 (some centres not stated) | inactive | 

Row | SMILES | Potency | activity change, negative = cytotoxicity
44 | COc1cc(/C=C/C(=O)OC(C)(C)C(OC2OC(CO)C(O)C(O)C2O)C(=O)OCc2ccc(OC3OC(CO)C(O)C(O)C3O)cc2)ccc1O (configuration not stated) | inactive | 
45 | Cc1cn2c(N)c(Cl)cc(C(=O)NCC3CCN(CC(C)C)CC3)c2n1 | inactive | 
46 | CC(C)=CCC[C@](C)(O[C@@H]1O[C@H](CO[C@@H]2OC[C@@H](O)[C@H](O)[C@H]2O)[C@@H](O)[C@H](O)[C@H]1O)[C@H]1CC[C@]2(C)[C@@H]1[C@H](O)C[C@@H]1[C@@]3(C)CC[C@H](O[C@@H]4O[C@H](CO)[C@@H](O)[C@H](O)[C@H]4O[C@@H]4O[C@H](CO)[C@@H](O)[C@H](O)[C@H]4O)C(C)(C)[C@@H]3CC[C@]12C | inactive | 
47 | COc1ccc2c(c1)OC[C@]1(O)c3cc4c(cc3O[C@H]21)OCO4 | inactive | 
48 | COC1=CC(=O)O[C@@H](/C=C/c2ccccc2)[C@@H]1O | inactive | 
49 | CCOC(=O)N1CCC(NCCNC(=O)c2ccccc2C)CC1 | inactive | 
50 | C=C[C@@]1(C)CC(=O)C2[C@](C)(O1)[C@@H](OC(C)=O)[C@@H](O)[C@H]1C(C)(C)CCC[C@]21C (some centres not stated) |  | 4.2% [at 11.6 µM]
51 | O=C1N(CC2CCCCN2)CCN1c1ccccc1 (configuration not stated) | inactive | 
52 | COc1cc(C(C)=O)ccc1O[C@@H]1O[C@H](CO[C@@H]2O[C@@H](C)[C@H](O)[C@@H](O)[C@H]2O)[C@@H](O)[C@H](O)[C@H]1O | inactive | 
53 | COC(=O)[C@@]1(O)C=CC[C@@H]2[C@@]3(C)C[C@@H](c4ccoc4)OC(=O)[C@H]3CC[C@]21C | inactive | 
54 | COc1ccc(C(=O)O[C@H]2CC(C)=CC[C@@]3(C)[C@@H](OC(C)=O)C[C@@](O)(C(C)C)[C@H]23)cc1 | inactive | 
55 | CC1(C)CC(=O)N(CCCCN2CCN(c3ncccn3)CC2)C(=O)C1 | inactive | 
56 | C=C1CC[C@H]2[C@@](C)(CCC(O)[C@@]2(C)CO)[C@@H]1C/C=C(/C(=O)O)C(O)CO (some centres not stated) | inactive | 
57 | COc1cc(/C=C/C(=O)OC2CC(C)=C(C(=O)O)/C2=C/CO[C@@H]2O[C@H](CO)[C@@H](O)[C@H](O)[C@H]2O)ccc1O (some centres not stated) | inactive | 
58 | CC(=O)OCC1=C[C@H](O)[C@@H]2C(C(=O)O)=CO[C@@H](O[C@@H]3O[C@H](CO)[C@@H](O)[C@H](O)[C@H]3O)[C@H]12 | inactive | 
59 | C=CC(C)(C)O[C@@H]1O[C@H](CO[C@@H]2OC[C@](O)(CO)[C@H]2O)[C@@H](O)[C@H](O)[C@H]1O | inactive | 
60 | COC(=O)[C@@H]1C2CC3c4[nH]c5ccccc5c4CCN3CC2CC[C@@H]1O (some centres not stated) | inactive | 
61 | FC(F)(F)c1cc(C(F)(F)F)c2ccc3nc(-c4nnco4)cn3c2n1 | inactive | 
62 | COC(=O)C1=COC(OC2OC(CO)C(O)C(O)C2O)C2C1CC(OC(=O)C(O)CC(=O)O)C2C (configuration not stated) | inactive | 
